# Measurements published in paper PMC7862700, “An all-to-all approach to the identification of sequence-specific readers for epigenetic DNA modifications on cytosine”.
# What was measured:
# Assay in all cases: DAPPL (digital affinity profiling via proximity ligation, sequencing); 10 mM Tris-HCl pH 7.5, 50 mM NaCl, 1 mM DTT, 4% glycerol, room temperature, 30 min; GST-TFs on glutathione beads, 16-mer random dsDNA library, 0.1% formaldehyde crosslink after washing; high values mean tight binding
# [1] = biological target: T1, FEV (Homo sapiens, UniProt Q99581 1-238); settings: protein: recombinant; tags: N-terminal GST; dsDNA, one strand shown
# T1 sequence: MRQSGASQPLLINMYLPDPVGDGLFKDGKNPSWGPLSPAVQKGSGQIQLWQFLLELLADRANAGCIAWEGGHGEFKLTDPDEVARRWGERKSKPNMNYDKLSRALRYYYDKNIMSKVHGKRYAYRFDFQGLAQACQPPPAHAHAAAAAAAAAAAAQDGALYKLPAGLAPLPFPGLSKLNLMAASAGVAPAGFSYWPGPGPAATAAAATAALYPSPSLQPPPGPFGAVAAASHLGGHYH
# Method in brief: (§1)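 Binding signal is given per hexamer as its read frequency for a factor divided by its frequency in the tag-only sample. GST-fused human transcription factors were expressed in yeast, captured on glutathione beads, barcoded with DNA and pooled with that sample, then incubated with 200 nmole of a 16-mer random double-stranded DNA library in Tris/NaCl/DTT/glycerol buffer for 30 min at room temperature. The pools were then washed, crosslinked, proximity-ligated, amplified by PCR and sequenced on an Illumina NextSeq500.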
# [2] = biological target: ETV5 (Homo sapiens, UniProt P41161 1-510); settings: protein: recombinant; tags: N-terminal GST; dsDNA, one strand shown
# Chain of ETV5 (P41161 whole entry): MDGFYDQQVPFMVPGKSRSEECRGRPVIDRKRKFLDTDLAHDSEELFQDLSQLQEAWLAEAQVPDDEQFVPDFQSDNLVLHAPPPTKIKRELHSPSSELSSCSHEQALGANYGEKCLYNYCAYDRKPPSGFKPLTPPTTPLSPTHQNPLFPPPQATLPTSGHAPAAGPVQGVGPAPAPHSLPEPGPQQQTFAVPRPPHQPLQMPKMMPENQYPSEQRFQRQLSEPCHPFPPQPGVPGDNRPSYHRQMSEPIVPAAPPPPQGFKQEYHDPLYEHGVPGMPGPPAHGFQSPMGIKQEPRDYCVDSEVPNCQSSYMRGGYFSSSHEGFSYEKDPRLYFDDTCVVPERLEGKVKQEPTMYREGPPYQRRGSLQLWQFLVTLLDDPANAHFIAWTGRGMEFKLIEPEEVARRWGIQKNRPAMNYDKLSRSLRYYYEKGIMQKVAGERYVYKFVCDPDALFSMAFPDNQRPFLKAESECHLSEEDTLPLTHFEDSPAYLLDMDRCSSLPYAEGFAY
# Method in brief: as §1
# [3] = biological target: HSF1 (Homo sapiens, UniProt Q00613 1-529); settings: protein: recombinant; tags: N-terminal GST; chain copies: 3; dsDNA, one strand shown
# Chain of HSF1 (Q00613 whole entry): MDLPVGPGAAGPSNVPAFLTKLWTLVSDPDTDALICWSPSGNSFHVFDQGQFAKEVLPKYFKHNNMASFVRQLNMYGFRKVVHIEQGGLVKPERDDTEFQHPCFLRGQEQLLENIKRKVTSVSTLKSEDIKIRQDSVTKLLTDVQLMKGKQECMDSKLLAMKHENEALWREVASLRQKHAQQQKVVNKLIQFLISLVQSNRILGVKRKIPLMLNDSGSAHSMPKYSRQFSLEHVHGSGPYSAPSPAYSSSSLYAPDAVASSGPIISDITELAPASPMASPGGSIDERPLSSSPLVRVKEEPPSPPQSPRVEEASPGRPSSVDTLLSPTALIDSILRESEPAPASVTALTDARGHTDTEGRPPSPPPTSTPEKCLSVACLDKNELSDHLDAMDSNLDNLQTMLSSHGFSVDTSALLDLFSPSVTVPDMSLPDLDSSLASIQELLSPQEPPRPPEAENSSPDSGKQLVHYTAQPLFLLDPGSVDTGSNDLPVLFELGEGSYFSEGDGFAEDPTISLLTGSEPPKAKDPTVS
# Method in brief: as §1
# [4] = biological target: T2, SPIC (Homo sapiens, UniProt Q8N5J4 1-248); settings: protein: recombinant; tags: N-terminal GST; dsDNA, one strand shown
# T2 sequence: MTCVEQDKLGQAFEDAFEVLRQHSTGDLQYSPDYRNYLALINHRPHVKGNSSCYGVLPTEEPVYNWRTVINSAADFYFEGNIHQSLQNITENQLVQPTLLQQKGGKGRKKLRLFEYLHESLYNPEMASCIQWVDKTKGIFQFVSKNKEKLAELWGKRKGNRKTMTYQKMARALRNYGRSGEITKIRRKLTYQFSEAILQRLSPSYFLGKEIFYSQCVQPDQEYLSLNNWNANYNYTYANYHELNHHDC
# Method in brief: as §1
# [5] = biological target: ELF4 (Homo sapiens, UniProt Q99607 1-663); settings: protein: recombinant; tags: N-terminal GST; dsDNA, one strand shown
# Chain of ELF4 (Q99607 whole entry): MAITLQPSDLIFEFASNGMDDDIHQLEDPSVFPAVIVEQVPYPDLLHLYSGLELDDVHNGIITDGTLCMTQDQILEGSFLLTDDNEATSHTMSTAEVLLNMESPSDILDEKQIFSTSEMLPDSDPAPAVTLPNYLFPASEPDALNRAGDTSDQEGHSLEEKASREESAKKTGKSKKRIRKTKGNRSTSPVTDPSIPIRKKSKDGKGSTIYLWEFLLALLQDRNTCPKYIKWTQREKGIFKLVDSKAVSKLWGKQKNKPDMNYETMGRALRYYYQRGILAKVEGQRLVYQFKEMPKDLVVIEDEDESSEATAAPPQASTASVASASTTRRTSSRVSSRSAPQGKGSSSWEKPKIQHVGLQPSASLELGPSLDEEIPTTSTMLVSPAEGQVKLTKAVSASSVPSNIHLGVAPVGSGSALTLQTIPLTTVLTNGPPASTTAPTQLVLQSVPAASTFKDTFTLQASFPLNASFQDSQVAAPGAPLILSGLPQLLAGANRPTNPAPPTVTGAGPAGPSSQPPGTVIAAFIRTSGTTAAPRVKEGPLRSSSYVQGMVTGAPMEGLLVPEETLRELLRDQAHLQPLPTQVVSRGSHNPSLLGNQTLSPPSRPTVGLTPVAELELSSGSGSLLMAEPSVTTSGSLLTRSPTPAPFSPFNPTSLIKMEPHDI
# Method in brief: as §1
# [6] = biological target: T3, ELK4 (Homo sapiens, UniProt P28324-2 1-405); settings: protein: recombinant; tags: N-terminal GST; dsDNA, one strand shown
# T3 sequence: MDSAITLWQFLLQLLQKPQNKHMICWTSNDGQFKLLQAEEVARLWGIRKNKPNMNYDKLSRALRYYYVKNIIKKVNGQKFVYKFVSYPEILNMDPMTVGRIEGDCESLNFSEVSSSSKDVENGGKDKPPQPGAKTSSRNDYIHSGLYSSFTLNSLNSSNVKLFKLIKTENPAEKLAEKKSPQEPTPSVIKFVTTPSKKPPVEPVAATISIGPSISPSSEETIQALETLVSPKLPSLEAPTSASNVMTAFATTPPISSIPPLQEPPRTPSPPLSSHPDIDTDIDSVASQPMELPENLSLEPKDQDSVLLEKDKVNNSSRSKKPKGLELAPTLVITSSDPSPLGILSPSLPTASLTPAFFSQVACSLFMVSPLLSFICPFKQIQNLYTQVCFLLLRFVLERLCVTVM
# Method in brief: as §1
# [7] = biological target: T4, ETV2 (Homo sapiens, UniProt O00321 1-342); settings: protein: recombinant; tags: N-terminal GST; dsDNA, one strand shown
# T4 sequence: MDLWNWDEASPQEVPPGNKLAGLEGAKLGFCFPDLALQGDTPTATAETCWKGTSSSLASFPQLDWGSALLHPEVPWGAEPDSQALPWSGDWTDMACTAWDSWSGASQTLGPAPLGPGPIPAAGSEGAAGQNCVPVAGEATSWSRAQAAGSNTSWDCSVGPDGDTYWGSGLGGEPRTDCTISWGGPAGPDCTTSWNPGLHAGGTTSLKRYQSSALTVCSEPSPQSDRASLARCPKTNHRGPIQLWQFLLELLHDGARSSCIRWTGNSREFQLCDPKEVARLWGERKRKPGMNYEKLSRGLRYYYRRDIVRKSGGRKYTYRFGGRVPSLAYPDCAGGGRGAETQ
# Method in brief: as §1
# [8] = biological target: T5, ELF3 (Homo sapiens, UniProt P78545 1-371); settings: protein: recombinant; tags: N-terminal GST; dsDNA, one strand shown
# T5 sequence: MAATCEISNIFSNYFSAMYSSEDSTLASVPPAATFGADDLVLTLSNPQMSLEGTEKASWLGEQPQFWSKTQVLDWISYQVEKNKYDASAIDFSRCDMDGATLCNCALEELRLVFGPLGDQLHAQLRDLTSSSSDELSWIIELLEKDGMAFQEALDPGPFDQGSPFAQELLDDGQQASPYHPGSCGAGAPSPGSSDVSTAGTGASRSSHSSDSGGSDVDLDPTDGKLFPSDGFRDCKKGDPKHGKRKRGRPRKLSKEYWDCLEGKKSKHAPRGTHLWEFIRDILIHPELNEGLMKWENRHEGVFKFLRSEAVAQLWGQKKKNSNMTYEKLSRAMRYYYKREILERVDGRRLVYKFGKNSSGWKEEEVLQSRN
# Method in brief: as §1
# [9] = biological target: CRX (Homo sapiens, UniProt O43186 1-299); settings: protein: recombinant; tags: N-terminal GST; dsDNA, one strand shown
# Chain of CRX (O43186 whole entry): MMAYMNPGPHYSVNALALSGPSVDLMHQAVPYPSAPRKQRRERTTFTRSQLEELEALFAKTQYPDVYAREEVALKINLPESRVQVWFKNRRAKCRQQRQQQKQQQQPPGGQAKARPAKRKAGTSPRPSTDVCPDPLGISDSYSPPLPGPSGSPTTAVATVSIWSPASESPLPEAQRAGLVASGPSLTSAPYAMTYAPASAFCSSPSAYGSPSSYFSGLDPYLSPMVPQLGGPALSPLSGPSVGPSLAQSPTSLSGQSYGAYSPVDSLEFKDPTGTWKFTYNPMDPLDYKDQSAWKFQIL
# Method in brief: as §1
# [10] = biological target: ETV1 (Homo sapiens, UniProt P50549 1-477); settings: protein: recombinant; tags: N-terminal GST; dsDNA, one strand shown
# Chain of ETV1 (P50549 whole entry): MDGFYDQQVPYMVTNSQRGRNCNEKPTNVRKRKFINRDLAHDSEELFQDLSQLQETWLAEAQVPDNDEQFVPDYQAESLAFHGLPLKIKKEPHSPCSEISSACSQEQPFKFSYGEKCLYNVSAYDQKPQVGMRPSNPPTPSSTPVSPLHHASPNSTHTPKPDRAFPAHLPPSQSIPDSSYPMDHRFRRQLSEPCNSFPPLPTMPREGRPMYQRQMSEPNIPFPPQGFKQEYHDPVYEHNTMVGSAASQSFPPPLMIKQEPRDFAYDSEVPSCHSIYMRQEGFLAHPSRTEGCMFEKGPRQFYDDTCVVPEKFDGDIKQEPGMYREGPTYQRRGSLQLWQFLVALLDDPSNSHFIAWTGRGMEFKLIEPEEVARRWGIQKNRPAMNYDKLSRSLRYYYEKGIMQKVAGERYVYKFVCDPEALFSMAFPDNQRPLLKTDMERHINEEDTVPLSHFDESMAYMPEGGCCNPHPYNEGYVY
# Method in brief: as §1
# [11] = biological target: T6, ERF (Homo sapiens, UniProt P50548 1-548); settings: protein: recombinant; tags: N-terminal GST; dsDNA, one strand shown
# T6 sequence: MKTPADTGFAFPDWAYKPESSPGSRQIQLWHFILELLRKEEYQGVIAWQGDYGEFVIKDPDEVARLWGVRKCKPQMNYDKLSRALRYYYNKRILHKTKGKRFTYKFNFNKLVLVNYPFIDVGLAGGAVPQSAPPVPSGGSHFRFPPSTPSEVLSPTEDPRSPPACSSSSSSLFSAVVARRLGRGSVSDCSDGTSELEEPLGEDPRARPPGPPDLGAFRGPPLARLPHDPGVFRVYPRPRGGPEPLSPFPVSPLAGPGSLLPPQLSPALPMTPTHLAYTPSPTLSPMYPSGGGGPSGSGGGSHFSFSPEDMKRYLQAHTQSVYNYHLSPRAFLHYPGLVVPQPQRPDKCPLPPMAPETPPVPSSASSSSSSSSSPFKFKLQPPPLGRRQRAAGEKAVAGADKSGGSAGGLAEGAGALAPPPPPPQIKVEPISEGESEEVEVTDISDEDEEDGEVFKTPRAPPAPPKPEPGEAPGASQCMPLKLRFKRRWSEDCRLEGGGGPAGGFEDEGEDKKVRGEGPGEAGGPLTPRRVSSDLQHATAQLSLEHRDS
# Method in brief: as §1
# [12] = biological target: T7, ETV3L (Homo sapiens, UniProt Q6ZN32 1-361); settings: protein: recombinant; tags: N-terminal GST; dsDNA, one strand shown
# T7 sequence: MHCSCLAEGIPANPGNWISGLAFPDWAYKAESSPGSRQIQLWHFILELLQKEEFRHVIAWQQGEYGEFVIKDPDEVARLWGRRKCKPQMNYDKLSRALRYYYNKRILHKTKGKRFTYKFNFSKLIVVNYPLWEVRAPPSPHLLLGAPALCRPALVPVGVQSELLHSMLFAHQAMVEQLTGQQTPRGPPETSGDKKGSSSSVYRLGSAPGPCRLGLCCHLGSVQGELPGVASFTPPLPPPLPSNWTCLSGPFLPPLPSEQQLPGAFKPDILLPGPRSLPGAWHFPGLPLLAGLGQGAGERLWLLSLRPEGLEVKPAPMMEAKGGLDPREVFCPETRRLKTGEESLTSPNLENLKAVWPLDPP
# Method in brief: as §1
# [13] = biological target: T8, ETS2 (Homo sapiens, UniProt P15036 1-469); settings: protein: recombinant; tags: N-terminal GST; dsDNA, one strand shown
# T8 sequence: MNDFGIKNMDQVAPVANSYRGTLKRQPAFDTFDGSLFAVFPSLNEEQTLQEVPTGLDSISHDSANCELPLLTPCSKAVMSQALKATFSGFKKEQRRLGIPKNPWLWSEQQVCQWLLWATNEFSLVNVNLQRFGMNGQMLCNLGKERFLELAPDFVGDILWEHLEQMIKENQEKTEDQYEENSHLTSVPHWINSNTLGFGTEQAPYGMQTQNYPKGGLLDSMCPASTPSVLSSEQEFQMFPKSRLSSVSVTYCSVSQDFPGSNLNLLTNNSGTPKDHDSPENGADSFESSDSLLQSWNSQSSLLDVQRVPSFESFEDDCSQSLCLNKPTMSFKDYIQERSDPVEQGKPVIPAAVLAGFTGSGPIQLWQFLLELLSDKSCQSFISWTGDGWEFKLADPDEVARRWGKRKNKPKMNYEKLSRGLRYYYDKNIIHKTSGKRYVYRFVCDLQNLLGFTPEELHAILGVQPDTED
# Method in brief: as §1
# [14] = biological target: T9, SPDEF (Homo sapiens, UniProt O95238 1-335); settings: protein: recombinant; tags: N-terminal GST; dsDNA, one strand shown
# T9 sequence: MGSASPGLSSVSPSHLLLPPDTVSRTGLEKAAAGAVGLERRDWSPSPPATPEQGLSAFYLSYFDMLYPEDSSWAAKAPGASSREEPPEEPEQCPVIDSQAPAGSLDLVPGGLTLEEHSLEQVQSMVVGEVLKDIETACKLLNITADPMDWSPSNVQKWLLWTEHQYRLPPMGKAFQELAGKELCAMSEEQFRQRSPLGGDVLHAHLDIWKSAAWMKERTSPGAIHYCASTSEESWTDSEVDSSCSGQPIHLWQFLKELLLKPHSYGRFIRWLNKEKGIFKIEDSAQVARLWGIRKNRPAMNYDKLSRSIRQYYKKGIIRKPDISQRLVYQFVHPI
# Method in brief: as §1
# [15] = biological target: T10, ETV7 (Homo sapiens, UniProt Q9Y603 1-341); settings: protein: recombinant; tags: N-terminal GST; dsDNA, one strand shown
# T10 sequence: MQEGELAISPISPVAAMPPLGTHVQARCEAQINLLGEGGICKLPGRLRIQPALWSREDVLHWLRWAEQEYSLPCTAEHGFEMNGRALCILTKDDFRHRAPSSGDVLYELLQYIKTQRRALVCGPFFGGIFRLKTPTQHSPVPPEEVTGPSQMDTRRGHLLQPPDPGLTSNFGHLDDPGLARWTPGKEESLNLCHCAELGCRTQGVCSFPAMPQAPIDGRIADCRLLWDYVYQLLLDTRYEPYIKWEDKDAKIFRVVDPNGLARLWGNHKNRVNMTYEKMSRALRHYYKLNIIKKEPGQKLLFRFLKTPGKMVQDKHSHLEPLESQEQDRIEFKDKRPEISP
# Method in brief: as §1
# [16] = biological target: T11, ELF5 (Homo sapiens, UniProt Q9UKW6-2 1-255); settings: protein: recombinant; tags: N-terminal GST; dsDNA, one strand shown
# T11 sequence: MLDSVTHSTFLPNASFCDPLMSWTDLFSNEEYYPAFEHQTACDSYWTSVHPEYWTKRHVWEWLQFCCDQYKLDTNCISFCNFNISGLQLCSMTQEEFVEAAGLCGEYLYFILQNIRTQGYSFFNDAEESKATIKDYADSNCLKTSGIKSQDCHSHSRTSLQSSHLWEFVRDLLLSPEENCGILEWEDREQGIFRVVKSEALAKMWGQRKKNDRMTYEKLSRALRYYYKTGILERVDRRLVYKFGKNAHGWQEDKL
# Method in brief: as §1
# [17] = biological target: T12, ETV3 (Homo sapiens, UniProt P41162-2 1-143); settings: protein: recombinant; tags: N-terminal GST; dsDNA, one strand shown
# T12 sequence: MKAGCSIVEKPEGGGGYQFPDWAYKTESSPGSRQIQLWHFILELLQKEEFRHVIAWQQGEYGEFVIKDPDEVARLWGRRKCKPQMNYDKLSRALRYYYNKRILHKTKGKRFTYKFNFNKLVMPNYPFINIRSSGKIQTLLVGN
# Method in brief: as §1
# [18] = biological target: ETV6 (Homo sapiens, UniProt P41212 1-452); settings: protein: recombinant; tags: N-terminal GST; dsDNA, one strand shown
# Chain of ETV6 (P41212 whole entry): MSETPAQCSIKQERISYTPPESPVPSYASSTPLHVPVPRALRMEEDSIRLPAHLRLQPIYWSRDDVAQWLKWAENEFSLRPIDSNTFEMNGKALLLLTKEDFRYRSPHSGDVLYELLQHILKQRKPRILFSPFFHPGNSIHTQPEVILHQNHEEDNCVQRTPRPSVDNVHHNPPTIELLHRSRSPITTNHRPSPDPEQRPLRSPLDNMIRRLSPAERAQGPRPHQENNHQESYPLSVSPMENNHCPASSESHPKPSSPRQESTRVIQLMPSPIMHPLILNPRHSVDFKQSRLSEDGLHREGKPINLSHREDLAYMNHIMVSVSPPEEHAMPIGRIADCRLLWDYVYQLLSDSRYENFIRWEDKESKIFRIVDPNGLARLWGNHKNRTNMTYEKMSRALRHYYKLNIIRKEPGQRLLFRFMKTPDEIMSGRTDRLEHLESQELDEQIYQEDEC
# Method in brief: as §1
sequence,measurement,setting,value
TTGGCA,binding signal,[1],"1.13 fold enrichment (6-mer frequency, TF over GST control)"
same,binding signal,[2],"1.07 fold enrichment (6-mer frequency, TF over GST control)"
same,binding signal,[3],"1.04 fold enrichment (6-mer frequency, TF over GST control)"
same,binding signal,[4],"1.17 fold enrichment (6-mer frequency, TF over GST control)"
same,binding signal,[5],"1.16 fold enrichment (6-mer frequency, TF over GST control)"
same,binding signal,[6],"1.34 fold enrichment (6-mer frequency, TF over GST control)"
same,binding signal,[7],"1.25 fold enrichment (6-mer frequency, TF over GST control)"
same,binding signal,[8],"1.07 fold enrichment (6-mer frequency, TF over GST control)"
same,binding signal,[9],"1.12 fold enrichment (6-mer frequency, TF over GST control)"
same,binding signal,[10],"1.18 fold enrichment (6-mer frequency, TF over GST control)"
same,binding signal,[11],"1.19 fold enrichment (6-mer frequency, TF over GST control)"
same,binding signal,[12],"1.14 fold enrichment (6-mer frequency, TF over GST control)"
same,binding signal,[13],"1.13 fold enrichment (6-mer frequency, TF over GST control)"
same,binding signal,[14],"1.12 fold enrichment (6-mer frequency, TF over GST control)"
same,binding signal,[15],"1.09 fold enrichment (6-mer frequency, TF over GST control)"
same,binding signal,[16],"1.01 fold enrichment (6-mer frequency, TF over GST control)"
same,binding signal,[17],"1.17 fold enrichment (6-mer frequency, TF over GST control)"
same,binding signal,[18],"1.19 fold enrichment (6-mer frequency, TF over GST control)"
